Inconclusive results are not listed. A call without a number means that no potency is given here. Activity calls are given as the source filed them. The call rests on the fitted dose curve; in most records, active means well fitted cell-killing curve with a large enough effect in the repeat runs; inconclusive means weak or mixed curves, or effect the other way; inactive means no such curve, though single readings can be large or run the other way.

The values below come from PubChem BioAssay (Tox21).
Potency means the concentration at half of the fitted maximal effect.

The nature of this test: qHTS assay to identify small molecule antagonists of the vitamin D receptor (VDR) signaling pathway - cell viability counter screen (AID 743225). Further: nearly all actives have a fitted effect of over 50% in size. As to conditions: VDR-bla HEK293T viability, CellTiter-Glo luminescence, 16 h; series mostly up to 61 µM. From the text:
U.S. Tox21 Program National Center for Advancing Translational Sciences [NCATS] NIH Chemical Genomics Center [NCGC] U.S. Environmental Protection Agency [EPA] National Institutes of Environmental Health Sciences [NIEHS] National Toxicology Program [NTP] U.S. Food and Drug Administration [FDA] Tox21 Assay Overview: The vitamin D receptor (VDR), a member of nuclear hormone receptor superfamily, plays a critical role in calcium homeostasis and bone metabolism. It is also involved in cell differentiation and growth, and thrombogenicity. To identify the compounds that inhibit VDR signaling, the VDR-UAS-bla HEK 293T cell line (Invitrogen, Carlsbad, CA, USA) containing a beta-lactamase reporter gene under the control of an upstream activator sequence (UAS) was used to screen the Tox21 10K compound library. The cytotoxicity of the Tox21 compound library against the VDR-bla cell line was tested in parallel by measuring the cell viability using CellTiter-Glo assay (Promega, Madison, WI) in the same wells.
Tox21 Assay Protocol Summary: VDR-bla cells were dispensed at 2,000 cells/5 uL of assay medium per well into black wall/clear-bottom 1536-well plates using a Multidrop Combi (Thermo Fisher Scientific, Waltham, MA) dispenser. After the assay plates were incubated at a 37C and 5% CO2 for 4 h, 23 nL of compounds dissolved in DMSO, positive controls or DMSO only was transferred to the assay plate by a Pintool station (Kalypsys, San Diego, CA), followed by addition of 1 uL of 1-alpha, 25-Dihydroxy Vitamin D3 (3 nM, final concentration in the wells) using a Bioraptr Flying Reagent Dispenser (FRD) workstation (Beckman Coulter, Indianapolis, IN). The plates were incubated at 37C and 5% CO2 for 16 h, and then 1 uL of LiveBLAzerTM B/G FRET substrate was added using a Bioraptr FRD. The plates were incubated at room temperature for 2 h and fluorescence intensity was measured by an Envision plate reader (PerkinElmer, Shelton, CT). For cell viability readout that measures cytotoxicity, 3 ul/well of CellTiter-Glo reagent was added into the assay plates using a Bioraptr FRD. After 30 min incubation at room temperature, the luminescence intensity in the plates was measured using a ViewLux plate reader (PerkinElmer).
A general note: qHTS replaces the single test concentration by a dilution series.
Turning to `Cc1cc(=O)oc2cc(N(C)C)ccc12`, the Potency result is “inactive”.
With `CC(C)CCCCCCCCCCCCCCC(=O)O` the entry was “inactive”.
`Cc1cc2c(cc1C(F)(F)F)N(C(=O)Nc1ccc(Oc3cccnc3C)nc1)CC2`: the Potency entry was “inactive”.
With `CN(C)C(=O)C1(N2CCCCC2)CCN(CC[C@@]2(c3ccc(Cl)c(Cl)c3)CN(C(=O)c3ccccc3)CCO2)CC1` the figure was 22.9 µM (active).
`CNC(=O)c1ccccc1`: the Potency result is “inactive”.
As for `COc1ccc(-c2ccc3cc(C(=O)O)ccc3c2)cc1C12CC3CC(CC(C3)C1)C2`, the Potency entry is “inactive”.
Regarding `COc1cc(-c2ccc(N=C=O)c(OC)c2)ccc1N=C=O`, the Potency result is “inactive”.
`CCC1OCC(COc2ccc(Oc3ccccc3)cc2)O1` (stereo not given): the Potency result is “inactive”.
For the compound `CCCC(=O)OC[C@@H](OC(=O)CCC)[C@@H](OC(=O)CCC)[C@H](Cn1c2nc(=O)[nH]c(=O)c-2nc2cc(C)c(C)cc21)OC(=O)CCC`, the Potency entry is “inactive”.
`O=Cc1cc(O)ccc1Br`: the Potency entry was “inactive”.
Regarding `C/C=C1/C(=O)C[C@H]2[C@@H]3CCC4=CC(=O)CC[C@]4(C)[C@H]3CC[C@]12C`, the Potency result was “inactive”.
On to `CSc1ccc(/C=C2/C(C)=C(CC(=O)O)c3cc(F)ccc32)cc1`, for which the Potency entry is “inactive”.
Take `NC(=O)N1C(=O)C(C(=O)c2cc(Cl)cs2)c2cc(F)c(Cl)cc21` (stereo not given): the Potency is 13.8 µM (active).
As for `Nc1ccc(N)c2ccccc12`, the figure is 43.6 µM (active); as for `CC[C@H]1O[C@]2(CC[C@@H]1C)C[C@@H]1C[C@@H](C/C=C(\C)C[C@@H](C)/C=C/C=C3\CO[C@@H]4[C@H](O)C(C)=C[C@@H](C(=O)O1)[C@]34O)O2`, 21.7 µM (active).
Consider `CCCC(C)c1ccccc1O` (stereo not given), for which the Potency entry is “inactive”.
`Cc1c(C)c2c(c(C)c1O)CCC(C)(COc1ccc(CC3SC(=O)NC3=O)cc1)O2` (stereo not given): the Potency entry is “inactive”.
For the compound `CCN(CC)CCCC(C)Nc1c2ccc(Cl)cc2nc2ccc(OC)cc12` (stereo not given), the Potency is 23.9 µM (active).
As for `CCCCCCCC(=O)[O-].CCCCCCCC(=O)[O-].[Zn+2]`, the Potency entry is “inactive”.
On to `CCc1cc(Cc2cc(CC)cc(C(C)(C)C)c2O)c(O)c(C(C)(C)C)c1`, for which the Potency was 4.36 µM (active).
With `CN(C)[C@@H]1C(=O)C(C(N)=O)=C(O)[C@@]2(O)C(=O)C3=C(O)c4c(O)ccc(Cl)c4[C@@H](O)[C@H]3C[C@@H]12` the entry was “inactive”; with `O=C1Cc2cc(CCN3CCN(c4nsc5ccccc45)CC3)c(Cl)cc2N1`, 23.9 µM (active).
With `COc1cccc2c1C(=O)c1c(O)c3c(c(O)c1C2=O)C[C@@](O)(C(=O)CO)C[C@@H]3O[C@H]1C[C@H](N)[C@H](O[C@@H]2CCCCO2)[C@H](C)O1`, the Potency result was “inactive”.
For the compound `CCCCCCCCCCCCCCCCCC[N+](C)(C)Cc1ccccc1`, the Potency is 7.84 µM (active).
For the compound `Cn1cc(C(=O)[C@@H]2CCc3nc[nH]c3C2)c2ccccc21`, the Potency entry was “inactive”.
With `CCCCC(CC)COP(=O)(O)OCC(CC)CCCC` (stereo not given), the Potency entry is “inactive”.
As for `CCC1=C[C@@H]2CN(C1)Cc1c([nH]c3ccccc13)[C@@](C(=O)OC)(c1cc3c(cc1OC)N(C)[C@H]1[C@@](O)(C(=O)OC)[C@H](OC(C)=O)[C@]4(CC)C=CCN5CC[C@]31[C@@H]54)C2`, the Potency entry is “inactive”.
Consider `CCOC(=O)O[C@]1(C(=O)OCCl)CC[C@H]2[C@@H]3CCC4=CC(=O)C=C[C@]4(C)[C@H]3[C@@H](O)C[C@@]21C`, for which the Potency entry was “inactive”.
In the case of `Cc1cccc2c1cc1ccc3cccc4ccc2c1c34`, the Potency result was “inactive”.
As for `On1ccccc1=S`, the entry is “inactive”.
Take `CCC(C)Nc1ccc(NC(C)CC)cc1` (stereo not given): the Potency is 8.88 µM (active).
In the case of `Oc1ccc(C2(c3ccc(O)cc3)CC3CC2C2CCCC32)cc1` (stereo not given), the Potency is 33.3 µM (active).
As for `Cc1ccc2oc(CN(Cc3ccccc3)C(=O)Nc3c(F)cc(F)cc3F)c(-c3ccc(Cl)cc3)c2c1`, the entry is “inactive”.
Regarding `CC(C)(C)C(=O)OCOC(=O)C1N2C(=O)CC2S(=O)(=O)C1(C)C` (stereo not given), the Potency entry is “inactive”.
As for `O=C1C=CC(=O)N1`, the Potency was 35.6 µM (active).
Turning to `O=C1C=CC(=O)N1c1ccc(Cc2ccc(N3C(=O)C=CC3=O)cc2)cc1`, the Potency was 21.9 µM (active).
With `c1ccc(CSCc2ccccc2)cc1` the entry was “inactive”; with `Cc1cc(CCN2CCN(c3nsc4ccccc34)CC2)cc2c1NC(=O)CC2(C)C`, 19.5 µM (active).
Regarding `CC(C)OC(=O)c1cc2c(OCC(O)CNC(C)(C)C)cccc2[nH]1` (stereo not given), the Potency entry was “inactive”.
Turning to `CCCN(CCC)c1c([N+](=O)[O-])cc(C(F)(F)F)c(N)c1[N+](=O)[O-]`, the Potency is 21.8 µM (active).
